HT1080-NT tox: kills 2HG-producing HT-1080-NT fibrosarcoma cells | 360,000 compounds, 1.6% hits | Potency, µM (highest dose often 46.1 µM), usual class: cytotoxic | HT-1080-NT fibrosarcoma viability, CellTiter-Glo ATP luminescence, 48 h;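 further: NT is the 2HG producing partner of a matched IDH1 knockdown line; nearly all actives have a fitted effect of over 55% in size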
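Fibrosarcoma NT cells, 750 per well in 5% FBS RPMI, were exposed to compound for 48 hours. Viability: CellTiter-Glo luminescence.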
DT40 TDP1 CPT: growth inhibition of DT40 Tdp1-/-;hTDP1 cells with camptothecin (screen for TDP1 inhibitors). chicken DT40 Tdp1-/-;hTDP1 cells + 20 nM CPT, ATP luminescence, 48 h. Potency, µM (series often up to 46.2 µM), hits mostly inhibitors. 420,000 compounds, 12% hits. AID 686979; further: nearly all actives have a fitted effect of over 55% in size
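Cell growth measured by CellTiter-Glo luminescence after a minimum 48 h, 37 C compound exposure with 20 nM CPT in Tdp1-knockout DT40 cells stably expressing hTDP1, seeded 400/well; qHTS titration format.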
TDP1 cell noCPT: qHTS for Inhibitors of human tyrosyl-DNA phosphodiesterase 1 (TDP1): qHTS in cells in absence of CPT; 420,000 compounds, 15% hits; Potency, µM (titrated, usually from 46.2 µM), hits mostly inhibitors; DT40 Tdp1-/- hTDP1 cells, no CPT, ATP luminescence, 48 h; further: nearly all actives have a fitted effect of over 55% in size
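Seeded 400 DT40-hTDP1 cells/well (vehicle DMSO, no 20 nM CPT); pinned compounds; ≥48 hr at 37 °C; CellTiter-Glo luminescence as viability measure.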
HT1080 IDH1KD tx: kills HT-1080 cells with IDH1 knockdown; HT-1080 IDH1 knockdown viability, ATP luminescence, 48 h; 360,000 compounds, 2% hits; Potency, µM (series often up to 46.1 µM), hits mostly cytotoxic
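Assay cells: HT-1080 with IDH1 knockdown, 750 per well, RPMI/5% FBS. Exposure: 48 h at 37 °C following 2 h pre-incubation. Read: CellTiter-Glo luminescence; fitted concentration-response, curve class assigned.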
IL1B secr inh: blocks inflammasome-driven IL-1 beta release; THP-1 LPS/ATP IL-1B secretion, AlphaLISA, 16 h; hits give low values; activity change, % at 57.5 µM; 360,000 compounds, 4.7% hits; AID 743279; in the data active means activity change below about -50%; inconclusive means mostly about -30% to -49%
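THP-1 cells pretreated 1 hr with compounds (up to 57.5 uM final), then stimulated with LPS (250 ng/mL final) plus ATP (1.25 mM final); secreted IL-1B measured by AlphaLISA after 16 hr, decreased signal indicating inhibition.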
Numbers stand for hits; i = inactive; ? = inconclusive; nt = not tested or not shown; ! = a repeat was not active; [ ] = another dose, or the depositor's remark. In the library only some 19% were active in any assay of this set; here they are far more common. Unless noted, the call rests on the fitted dose curve; in most records, active means well fitted curve in the direction sought with a large enough effect; inconclusive means small, poorly fitted or top-dose-only effect, or another doubt; inactive means no such curve, though single readings can be large; an effect the other way counts as inactive or inconclusive.

SMILES	HT1080-NT tox	DT40 TDP1 CPT	TDP1 cell noCPT	HT1080 IDH1KD tx	IL1B secr inh
COc1cc(NC(=O)c2cccc3c(-c4cnn(C)c4)coc23)cc(OC)c1OC	?	4.61µM	3.26µM	?	-75.3
CCOc1ccc(S(=O)(=O)N(CC)CC(=O)NCc2cccnc2)cc1C	i	?	?	i	i
O=C(C[n+]1ccccc1)c1cccc([N+](=O)[O-])c1	nt	i	i	nt	nt
CC(=O)Nc1ccc(S(=O)(=O)N[C@@H](C)C(=O)N2CCN(c3ccccn3)CC2)cc1	i	i	i	i	i
Cc1ccc(C(=O)NCC(=O)NCC(=O)OCC(=O)c2ccc([N+](=O)[O-])cc2)cc1	i	23µM	23µM	i	i
Cc1cc(Cl)c(S(=O)(=O)N2CCCCCC2)cc1OCC(=O)NC1CCCCC1	i	i	i	i	i
Oc1ccc(C[C@H]2CNC(=S)N2CC2CCCN2C[C@H](Cc2ccc(O)cc2)N2C[C@H](Cc3ccccc3)N(CCc3ccccc3)C2=S)cc1 (stereo partly drawn)	i	?	21µM	i	i
Cc1ccc(N/C(N)=N/c2nc3c(c(=O)[nH]2)CCCC3)c(C)c1	i	13µM	12µM	i	i
c1ccc(N2CC3CCc4ccccc4C3=N2)cc1 (stereo not drawn)	i	i	i	i	i
COc1ccc(-c2csc(-c3c(N)c(C(=O)c4ccccc4)n4ccccc34)n2)cc1OC	nt	4.1µM	2.3µM	nt	nt
CCOc1ccc(NC(=O)c2ccc(S(=O)(=O)N(C)C)cc2)cc1	i	i	i	i	i
CCOC(=O)C(=CNc1cc(OC)ccc1-n1cccc1)C(=O)OCC	i	?	21µM	i	?
CC(C)[C@@H](CSc1ccccc1)N1CCN(Cc2ccccc2)CCC1=O	i	?	?	i	i
C=CCn1c(COc2ccccc2F)nnc1SCC(=O)Nc1cc2oc3ccccc3c2cc1OC	i	?	?	i	i
CCC(C)NC(=O)c1sc2ncccc2c1-n1c(C)ccc1C (stereo not drawn)	nt	21µM	26µM	nt	nt
Cc1cc(N/N=C/c2ccc(Cl)cc2Cl)nc(NCc2ccccc2)n1	i	10.3µM	7.31µM	?	i
CCc1cccc(-n2nnc(S(=O)(=O)c3ccc(OC)cc3)c2C)c1	nt	i	?	nt	nt
CCOc1c2ccc(C(=O)NCc3ccc(C)cc3)cc2nn1CCOC	i	i	?	i	i
C[C@@H]1CN([C@H](C)CO)C(=O)c2cccc(NC(=O)Nc3ccc(C(F)(F)F)cc3)c2O[C@H]1CN(C)S(=O)(=O)c1cccs1	?	8.2µM	16µM	?	-55
COc1ccc(S(=O)(=O)N(C)[C@H]2C[C@H]3c4cc(Oc5ccccc5C)ccc4CCN3C(=O)[C@H]2[C@H](C)O)cc1	i	9.2µM	6.5µM	?	?
NC1(C#Cc2ccc3oc(=O)c(-n4cc(-c5ccsc5)nn4)cc3c2)CCCCC1	i	8.2µM	8.2µM	i	-99
FC(F)(F)c1ccc(C2=Nc3ccccc3NC(c3cccs3)=N2)cc1	nt	i	?	nt	nt
CCc1nnc(NC(=O)c2ccc(N(C)S(=O)(=O)c3ccccc3)cc2)s1	i	i	i	i	i
O=c1[nH]nc(SCCS(=O)(=O)c2ccc(F)cc2)n1-c1ccccc1	?	29µM	?	?	-88
CCN(CCCc1ccccc1)CCCc1ccccc1	?	10.3µM!	23.1µM!	?	i
SMILES	HT1080-NT tox	DT40 TDP1 CPT	TDP1 cell noCPT	HT1080 IDH1KD tx	IL1B secr inh
COC1=CC(=O)OC(c2ccc(C#N)cc2)C1 (stereo not drawn)	i	i	i	i	i
CC1CCC2(OC1)OC1CC3C4CC[C@@H]5CC(O)CC[C@@]5(C)C4CC(=O)[C@]3(C)C1C2C (stereo partly drawn)	nt	i	i	nt	nt
Cc1ccc(NC(=O)CC2Oc3ccc(C)cc3NC2=O)c(C)c1 (stereo not drawn)	i	?	21µM	i	i
COc1cc(CN2CCN(C(c3ccccc3)c3ccccc3)CC2)cc(OC)c1OC	i	8.2µM	3.3µM	?	i
COc1ccccc1-c1nn2c(-c3cc(-c4ccccc4)n[nH]3)nnc2s1	nt	6.31µM	4.47µM	nt	nt
O=C(NCCCc1ccccc1)c1ccc(CS(=O)Cc2ccccc2Cl)o1 (stereo not drawn)	i	i	?	i	?
O=C(Cc1cccc(NC(=O)C2CCCN(C(=O)CCc3ccccc3)C2)c1)Nc1cccc(C(=O)N2CCOCC2)c1 (stereo not drawn)	i	?	?	i	i
COc1cc2c(cc1OC)CN(Cc1cc(=O)oc3c(C)c(C)ccc13)CC2	i	?	20.6µM	i	i
Cc1cc(C)c2c(-n3cccc3)c(C(=O)NCC(C)c3ccccc3)sc2n1 (stereo not drawn)	nt	21µM	21µM	nt	nt
CCc1nc2c(OCC3CCCCC3)cccn2c1N(C)C(=O)c1ccccc1F	?	?	16µM	?	i
CN(Cc1ccccc1)C(=O)c1ncn2c1C(=O)N(C)CC2	i	i	i	i	i
N#CC(C(O)c1ccccc1)N1CCOCC1 (stereo not drawn)	i	i	?	i	i
CCCCC(SCC(=O)Nc1ccccc1)C(=O)O (stereo not drawn)	i	i	i	i	i
Cn1cccc1C(=O)N1CCC2(CCN(Cc3ccc(C#N)cc3)CC2)CC1	nt	i	?	nt	nt
CCn1c(=O)cc(OCC(=O)Nc2cc(OC)c(OC)c(OC)c2)c2ccccc21	nt	15µM	?	nt	nt
COc1cccc(-c2nc(CCl)cs2)c1	i	21µM	?	i	?
Cn1c(=O)c2ccccc2n2c(=S)[nH]nc12	i	i	i	i	i
COc1ccc(COc2ccc3c(C)cc(=O)oc3c2)cc1	i	?	?	i	i
COc1cccc(OC)c1C(=O)Nc1ccc2c(c1)N(C(C)=O)CCC2	nt	i	i	nt	nt
N#C/C(=C\Nc1ccc2c(c1)OCCO2)c1nc2ccccc2[nH]1	i	?	21µM	i	i
COc1ccc(C[C@@H]2OC3(C=CC(=O)C=C3)O[C@H]2Cc2ccc(OC)cc2)cc1	5.17µM	0.411µM	0.366µM	1.3µM	-77.1
CC(C)(C)CC(C)(C)N=C1Nc2ccc(Cl)cc2NC12C[C@H]1CCC(=O)N3CC[C@@H](C2)[C@@H]13 (stereo partly drawn)	nt	?	13µM	nt	nt
Cc1ccc(OCC(O)CN2CCN(Cc3ccc4c(c3)OCO4)CC2)cc1C (stereo not drawn)	i	i	?	i	i
CCCCCCCCN1C(=O)[C@H](CC(=O)NCCCC)C[C@@]2(C(=O)OC)CC(C)(C)CC=C12	?	10µM	12µM	?	i
CCCCN(C)CCNC(=O)CCn1nc(-c2ccc(C)cc2)ccc1=O	i	20.6µM	i	i	i
CN(/C=C/c1c([N+](=O)[O-])c(=O)n(C)c(=O)n1C)c1ccccc1	i	i	i	i	i
COc1ccc(NC(=O)COC(=O)C2CC2)c(OC)c1	i	i	i	i	i
COc1ccc(C2CC(c3ccccc3OC(C)=O)=NN2C(=O)/C=C/c2ccccc2)cc1 (stereo not drawn)	i	21µM	16µM	i	i
Cc1cc(C)c(C)c(S(=O)(=O)N2CCN(CC(=O)NC(=O)NCc3ccccc3)CC2)c1C	i	i	?	i	i
Cc1ccccc1Cn1c2ccccc2c2cnn(CC(=O)NCCc3ccccc3)c(=O)c21	nt	16.4µM	?	nt	nt
